Experiment [1] in a line: Tanguay_ZF_120hpf_AXIS_legacy: (Legacy) Oregon State University Tanguay Lab 120 Hour Post-fertilization zebrafish Assay for Body Axis Malformation (AID 2283635). The essentials:
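Chorion is removed with pronase at 4 hpf, then single 6 hpf embryos are dosed (final DMSO 0.64%) and held statically at 28C in sealed, foil-covered plates. At 120 hpf body axis malformation is recorded as present or absent.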

Experiment [2] in a line: Tanguay_ZF_120hpf_EYE_legacy: (Legacy) Oregon State University Tanguay Lab 120 Hour Post-fertilization zebrafish Assay for Eye Malformation (AID 2283636). A digest of the protocol:
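Binary brightfield scoring of eye defects at 120 hpf after static exposure from 6 hpf of single pronase-dechorionated wild-type embryos (28C, 0.64% DMSO). Non-mortality endpoints omitted where embryos died; fit vs DMSO.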

Experiment [3] in a line: Tanguay_ZF_120hpf_SNOU_legacy: (Legacy) Oregon State University Tanguay Lab 120 Hour Post-fertilization zebrafish Assay for Snout Malformation (AID 2283637). The essentials: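 Binary snout-malformation call at 120 hpf in wild-type 5D embryos, chorion removed by pronase, under static exposure from 6 hpf at 28C (0.64% DMSO). Embryos dying by 24 or 120 hpf excluded.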
A short description of experiment [4]: Tanguay_ZF_120hpf_JAW_legacy: (Legacy) Oregon State University Tanguay Lab 120 Hour Post-fertilization zebrafish Assay for Jaw Malformation (AID 2283638). The essentials: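 Steps: dechorionate 4 hpf embryos (pronase); plate 1/well at 6 hpf; add test chemical, 0.64% DMSO final; seal, cover, hold at 28C statically to 120 hpf; score jaw defect presence/absence microscopically. Dead embryos not scored.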

The nature of experiment [5]: Tanguay_ZF_120hpf_OTIC_legacy: (Legacy) Oregon State University Tanguay Lab 120 Hour Post-fertilization zebrafish Assay for Otic Vesicle Malformation (AID 2283639). The essentials: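 Wild-type zebrafish larvae, whole-embryo exposure from early stage to 120 hpf at 28C. Binary brightfield scoring of otic vesicle morphology, fitted in the positive direction against the DMSO baseline.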

A short description of experiment [6]: Tanguay_ZF_120hpf_PE_legacy: (Legacy) Oregon State University Tanguay Lab 120 Hour Post-fertilization zebrafish Assay for Pericardial Edema (AID 2283640).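 As to AC50: potency for increased incidence of pericardial edema versus DMSO baseline.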 A digest of the protocol: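 Embryos from wild-type 5D adults were staged, then dosed in 0.64% DMSO. They were kept sealed in the dark at 28C until 120 hpf. Pericardial edema was then recorded as present or absent.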

A short description of experiment [7]: Tanguay_ZF_120hpf_SOMI_legacy: (Legacy) Oregon State University Tanguay Lab 120 Hour Post-fertilization zebrafish Assay for Somite Malformation (AID 2283647). The essentials:
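Read-out: presence or absence of somite malformation in 120 hpf larvae, gain-of-signal relative to DMSO baseline. Embryos lacked chorion (pronase, 4 hpf) and were exposed statically from 6 hpf at 28C; dead larvae not scored.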

A short description of experiment [8]: Tanguay_ZF_120hpf_PFIN_legacy: (Legacy) Oregon State University Tanguay Lab 120 Hour Post-fertilization zebrafish Assay for Pectoral Fin Malformation (AID 2283648).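 Also: each larva judged yes or no for fin defect by brightfield with dead larvae skipped.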 A digest of the protocol: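 Pectoral fin malformation was recorded as a binary endpoint at 120 hpf in wild-type Tropical 5D larvae, which had been dechorionated and exposed statically from 6 hpf at 28C in 0.64% DMSO. Dead embryos were excluded.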

Experiment [9] can be described thus: Tanguay_ZF_120hpf_CFIN_legacy: (Legacy) Oregon State University Tanguay Lab 120 Hour Post-fertilization zebrafish Assay for Caudal Fin Malformation (AID 2283649). A digest of the protocol: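 Binary presence or absence of caudal fin malformation at 120 hpf, read by brightfield microscopy, with DMSO as baseline. Larvae came from 5D wild-type embryos exposed statically from 6 hpf at 28C after pronase dechorionation.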

Experiment [10] in a line: Tanguay_ZF_120hpf_BRAI_legacy: (Legacy) Oregon State University Tanguay Lab 120 Hour Post-fertilization zebrafish Assay for Brain Malformation (AID 2283641). A digest of the protocol: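 Wild-type 5D larvae, static waterborne exposure to 120 hpf, 28C, 0.64% v/v DMSO. Brightfield scoring of brain defects, binary; dead embryos excluded. Positive ctrl 5uM trimethyltin chloride.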

Results filed as inconclusive are left out. Activity calls are given as the source filed them. The calls were made as follows: active = hit-call score of the fitted dose curve at least 0.9, where 1 is the maximum; inconclusive = response in the unintended direction; inactive = score below 0.9.

Regarding `O=C(O)c1cc(N=Nc2ccc(S(=O)(=O)Nc3ccccn3)cc2)ccc1O`, the compound was classed as inactive in experiment [1], in [2], in [3], in experiment [4], in [5] and in [6]. The result in experiment [7], in [8] and in experiment [9] was inactive.

Turning to `CC[C@H]1CC[C@H](NCc2cc3c(cc2OC)[C@H]2C[C@H]2C(=O)N3C)[C@H](c2ccccc2)N1`, the call in experiment [1], in [2], in [3], in experiment [4], in [5] and in experiment [6] was inactive. The compound was classed as inactive in experiment [7], in experiment [8] and in experiment [9].

In the case of `O=C(O)c1cccc(N(Cc2cccnc2)c2ccc(OC(F)F)c(OC(F)F)c2)c1`, the compound was classed as inactive in experiment [1], in [2], in experiment [3], in [4], in experiment [5] and in experiment [6]. The compound was called inactive in experiment [10], in experiment [7], in [8] and in experiment [9].

On to `Cn1c(=O)c2c(ncn2C)n(C)c1=O`, for which the compound was classed as inactive in experiment [1], in [2], in experiment [3], in experiment [4], in experiment [5] and in [6]. Also, the outcome in experiment [10], in [7], in [8] and in [9] was inactive.

Turning to `COc1ccc2sc(C(=O)Nc3nnn[nH]3)c(OC(C)C)c2c1`, the outcome in [1], in experiment [2], in [3], in experiment [4], in experiment [5] and in experiment [10] was inactive. Besides, the result in experiment [7], in experiment [8] and in [9] was inactive.

As for `O=C(NS(=O)(=O)/C=C/c1ccccc1)c1ccc(F)cc1Cl`, the compound was classed as inactive in [1], in experiment [2], in experiment [3], in experiment [4], in experiment [5] and in experiment [6]. Further, the compound was called inactive in experiment [10] and in experiment [9].

As for `C=CC(=C)CCC=C(C)C`, the compound was called inactive in experiment [1], in experiment [2], in experiment [3], in experiment [4], in experiment [5] and in experiment [6]. The compound was called inactive in experiment [10], in experiment [7] and in [9].

Consider `CC(C)=CCCC(C)=CC=O`, for which the compound was called inactive in experiment [1], in experiment [2], in experiment [3], in experiment [4], in experiment [5] and in [6]. The call in experiment [10], in experiment [7] and in experiment [9] was inactive.

As to `O=C(OC[C@H]1O[C@@H](OC(=O)c2cc(O)c(O)c(OC(=O)c3cc(O)c(O)c(O)c3)c2)[C@H](OC(=O)c2cc(O)c(O)c(OC(=O)c3cc(O)c(O)c(O)c3)c2)[C@@H](OC(=O)c2cc(O)c(O)c(OC(=O)c3cc(O)c(O)c(O)c3)c2)[C@@H]1OC(=O)c1cc(O)c(O)c(OC(=O)c2cc(O)c(O)c(O)c2)c1)c1cc(O)c(O)c(OC(=O)c2cc(O)c(O)c(O)c2)c1`, the call in experiment [1], in experiment [2], in experiment [3], in experiment [4], in experiment [5] and in experiment [6] was inactive. The call in [10], in [7], in experiment [8] and in experiment [9] was inactive.

As for `CCNc1ccccc1`, the compound was called inactive in experiment [1], in [2], in experiment [3], in experiment [4], in experiment [5] and in [6]. In addition, the outcome in [10], in experiment [7], in [8] and in experiment [9] was inactive.

As to `Nc1nc2ncc(CNc3ccc(C(=O)N[C@@H](CCC(=O)O)C(=O)O)cc3)nc2c(=O)[nH]1`, the result in experiment [1], in experiment [2], in experiment [3], in experiment [4], in experiment [5] and in experiment [6] was inactive. For the same compound, the outcome in [9] was inactive.

The AC50 is the concentration at which the activity in the assay is half-maximal. On to `Cn1c(=O)cc(Oc2ccc(F)cc2F)c2cnc(NCC(C)(C)O)nc21`, for which the result in [1], in experiment [2], in experiment [3], in experiment [4], in [5] and in [10] was inactive. The compound was classed as inactive in experiment [7], in experiment [8] and in experiment [9]. Further, the AC50 in experiment [6] was 10.3 µM (active).

With `NC(=O)NO`, the result in experiment [1], in [2], in experiment [3], in [4], in [5] and in [6] was inactive. The compound was called inactive in [10], in experiment [8] and in experiment [9].

In the case of `Cc1[nH]cnc1C[C@H]1CCc2c(C)c3ccccc3n2C1=O`, the compound was classed as inactive in experiment [1], in experiment [2], in experiment [3], in [4], in [6] and in [10]. In addition, the outcome in experiment [7], in experiment [8] and in [9] was inactive.

Consider `O=C(O)CC(O)C(=O)O` (stereo not drawn), for which the result in experiment [1], in experiment [2], in experiment [3], in [4], in [6] and in [10] was inactive. Further, the result in experiment [7], in [8] and in experiment [9] was inactive.

Consider `CCCCCCCCCCCCCCCO`, for which the call in experiment [1], in experiment [2], in experiment [3], in experiment [4], in experiment [5] and in experiment [6] was inactive. Further, the call in experiment [10], in experiment [8] and in [9] was inactive.

`CCCN(C1CCN(C(=O)C2CCNCC2)CC1)[C@@H]1CCc2ccc(OC)cc2C1`: the call in experiment [1], in experiment [2], in experiment [3], in experiment [4], in experiment [5] and in experiment [6] was inactive. Moreover, the result in [10], in experiment [7], in experiment [8] and in experiment [9] was inactive.

Turning to `O=c1[nH]c2ccc(S(=O)CCN3CCC(Cc4ccc(F)cc4)CC3)cc2o1` (stereo not drawn), the call in experiment [1], in experiment [2], in experiment [3], in experiment [4], in experiment [5] and in experiment [6] was inactive. Further, the outcome in experiment [10], in experiment [7], in experiment [8] and in experiment [9] was inactive.

`CCOCCOCCOCCO`: the outcome in experiment [2], in experiment [3], in [5], in experiment [6], in experiment [10] and in [7] was inactive. Further, the result in experiment [9] was inactive.

In the case of `O=C(O)c1cccc(Oc2ccccc2)c1`, the compound was called inactive in experiment [2], in experiment [3], in experiment [4], in experiment [5], in [6] and in experiment [10]. Besides, the compound was classed as inactive in experiment [8] and in experiment [9].

Consider `CC(C)c1cccc(C(C)C)c1N1C(=O)c2ccc(O)cc2C1=O`, for which the call in [1], in experiment [3], in [4], in experiment [5], in [6] and in [10] was inactive. The outcome in experiment [8] and in experiment [9] was inactive.

Take `Cc1ccc(N)cc1O`: the compound was classed as inactive in [2], in [3], in experiment [4], in [5], in experiment [6] and in experiment [10]. Besides, the compound was classed as inactive in experiment [7], in experiment [8] and in experiment [9].

The record behind these values is PubChem BioAssay (EPA / NIEHS).
